Source: PubChem
Shown are actives, neighbours in structure and some others; about 12% of the full set was active somewhere.
HP1b chromo inh: inhibitors of HP1-beta chromodomain binding to methylated histone tails | P83916 | AlphaScreen HP1-beta / biotin-H3K9me3 peptide binding | Potency, µM (series often up to 114 µM), for inactives: at the top dose activity change, negative = inhibition, actives largely listed as inhibitors | 0.56% of 390,000 active; further: nearly all actives have a fitted effect of over 70% in size
Target sequence (P83916 whole entry, looked up): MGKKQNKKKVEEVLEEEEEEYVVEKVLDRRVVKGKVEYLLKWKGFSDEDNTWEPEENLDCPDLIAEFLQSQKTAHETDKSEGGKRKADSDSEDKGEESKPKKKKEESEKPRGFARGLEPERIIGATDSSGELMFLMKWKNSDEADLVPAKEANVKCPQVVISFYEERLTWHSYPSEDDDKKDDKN
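HP1-beta protein (50 nM final) preincubated 30 min at room temperature with biotinylated H3(1-18)K9me3 peptide (50 nM) in PBS pH 7.4, 0.01% Tween-20, then compound added for 30 min. AlphaScreen streptavidin donor/nickel chelate acceptor beads (10 ug/mL final), 30 min dark, luminescence read.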
L3MBTL1 block: L3MBTL1 (human) inhibition. Potency, µM (titrated, usually from 57.1 µM), inactives show at the top dose activity, negative = inhibition, most hits filed as inhibitors. Q9Y468. 0.66% of 230,000 active. AID 485360. AlphaScreen L3MBTL1–H3K9me1 peptide binding; further: on the % scale 0 is the no-effect control and ±100 the full control effect; nearly all actives have a fitted effect of over 60% in size
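L3MBTL1 (50 nM) pre-complexed 30 min with biotinylated H3(1-15)K9me1 peptide (75 nM), then compounds added for 30 min at room temperature; AlphaScreen streptavidin donor/nickel chelate acceptor beads (10 ug/mL final) read after 30 min dark incubation.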
BAZ2B block: BAZ2B (human) inhibition. Q9UIF8. AlphaScreen BAZ2B-H3K14Ac peptide displacement. Potency, µM (titrated, usually from 114 µM), for inactives: top-dose activity change, negative = inhibition, most hits filed as inhibitors. 4.4% of 360,000 active. AID 504333; further: on the % scale 0 is the no-effect control and ±100 the full control effect; nearly all actives have a fitted effect of over 60% in size
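In this displacement format the biotinylated H3(5-23) peptide acetylated at Lys14 serves as ligand at 50 nM, with BAZ2B at 50 nM in PBS pH 7.4 containing 0.01% Tween-20. Donor and acceptor beads are 10 ug/mL final.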
Sfp inh: inhibitors of Bacillus subtilis Sfp phosphopantetheinyl transferase; Q9F4F7; Biochemical Sfp PPTase activity, qHTS; Potency, µM, without a hit: largest response in the series, negative = inhibition, actives largely listed as inhibitors; 3.5% of 310,000 active; AID 1490;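 further: the enzyme is Sfp with the accession as filed and its product quenches rhodamine fluorescence; 0% = enzyme reaction without inhibitor and -100% = no enzyme wells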
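Buffer: 50 mM Hepes-Na pH 7.6, 10 mM MgCl2, 0.01% Nonidet P-40, 0.01% BSA. Enzyme 15 nM, pre-exposed to compound 15 min; substrates then added and fluorescence change tracked over 30 min.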
JMJD2A Tudor: JMJD2A Tudor domain (human) inhibition; AlphaScreen JMJD2A-Tudor / H3K4me3 peptide binding; 4.4% of 390,000 active; AID 504339; O75164; Potency, µM (series often up to 114 µM), without a hit: at the top dose activity change, negative = inhibition, actives largely listed as inhibitors; further: on the % scale 0 is the no-effect control and ±100 the full control effect; nearly all actives have a fitted effect of over 50% in size
G9a block: G9a (human) methyltransferase inhibition; G9a H3K9 monomethylation, AlphaScreen, 2 h; AID 504332; 8.8% of 350,000 active; Potency, µM (highest dose often 102 µM), without a hit: top-dose activity, negative = inhibition, hits mostly inhibitors; further: on the % scale 0 is the no-effect control and ±100 the full control effect; nearly all actives have a fitted effect of over 75% in size
Target sequence (Q96KQ7 913-1193 limits assumed): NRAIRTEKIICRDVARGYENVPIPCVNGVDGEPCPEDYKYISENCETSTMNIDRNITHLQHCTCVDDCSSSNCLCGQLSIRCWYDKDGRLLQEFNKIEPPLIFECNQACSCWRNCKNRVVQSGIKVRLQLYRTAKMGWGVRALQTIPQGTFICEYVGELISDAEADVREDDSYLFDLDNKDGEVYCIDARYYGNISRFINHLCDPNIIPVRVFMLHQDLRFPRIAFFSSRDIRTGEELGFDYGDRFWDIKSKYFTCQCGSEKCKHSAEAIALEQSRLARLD
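Methyltransferase reactions run at room temperature for 2 h (20 nM enzyme, 500 nM biotin-H3K9 peptide, 20 uM SAM) after a 15 min compound preincubation; product detected by AlphaScreen beads and anti-H3K9me1 antibody.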
* marks the source's active call; other numbers are inactive results; u = inconclusive; x = no result given; [ ] = dose if it differs, or a comment. The call rests on the fitted dose curve; in most records, active means well fitted curve in the direction sought with a large enough effect; inconclusive means small, poorly fitted or top-dose-only effect, or another doubt; inactive means no such curve, though single readings can be large; an effect the other way counts as inactive or inconclusive. Potency means the concentration at half of the fitted maximal effect.

SMILES	HP1b chromo inh	L3MBTL1 block	BAZ2B block	Sfp inh	JMJD2A Tudor	G9a block
Cc1cc(C)c(S(=O)(=O)NCC(c2cccs2)S(=O)(=O)c2ccccc2)c(C)c1 (stereo not given)	76%	x	-4%	x	-8%	-2%[59 µM]
Clc1ccc(-c2csc(NNC3=NCCCCC3)n2)cc1	-26%	-6%	-7%[57.1 µM]	56µM*	u	5%[2.33 µM]
COc1cc(OC)c(NC(=O)Nc2ccc3c(c2)N(C)C(=O)c2ccccc2S3)cc1Cl	12%	x	-22%	x	-32%	-7%[59 µM]
Clc1ccc(C2=Nn3c(Cn4nnc5ccccc54)nnc3SC2)cc1	u	1%	u	32µM*	79µM*	x
Cc1[nH]n(-c2ccccc2)c(=O)c1-c1ccc(Cl)cc1	-14%	x	-6%	-11%	79µM*	14µM*
CCN(CCCNC(=O)CCCn1c(=O)[nH]c2ccccc2c1=O)c1cccc(C)c1	-12%	-9%	u	-7%	-28%[57.1 µM]	13µM*
COC(=O)c1c(NC(=O)c2cccc(N3C(=O)CCC3=O)c2)sc2c1CCN(C(C)=O)C2	1%	x	-27%	4%	-34%	79µM*
O=C1CCc2cc(S(=O)(=O)Nc3cccc(Br)c3)ccc2N1	x	x	x	x	-16%	x
CCOC(=O)COc1ccc(CC)cc1C(=O)c1ccn2nc(-c3ccccc3)cc2n1	37%	x	-14%	x	-2%	13%[59 µM]
CC1S/C(=N/N=C/c2ccco2)N(Cc2ccc(F)cc2)C1=O (stereo not given)	16%	x	u	-7%	-17%	50µM*
CC(/C=C1\SC(=S)N(CC(=O)O)C1=O)=C\c1ccccc1	-1%	0%	-16%	-23%	-17%	12%[59 µM]
Cc1cc(Cl)cc(Cl)c1OCCN1CCCC1	u	7%	-9%	-1%	50µM*	50µM*
O=C(O)CNC(=O)/C(=C/c1ccco1)NC(=O)/C=C/c1ccccc1	29%	u	u	56µM*	-1%	u
Cc1ccn2c(=O)c(C(=O)NCCc3ccccc3)c(O)nc2c1	31%	x	-11%	x	3%	26%[59 µM]
CCNS(=O)(=O)c1ccc(OCCNS(C)(=O)=O)cc1	21%	7%	22%	3%	89µM*	-7%[59 µM]
Cc1ccc2onc(CNC(=O)NCc3ccccc3)c2c1	-4%	x	-16%	x	-14%	7%[59 µM]
Cc1ccc(NC(=O)CNCc2ccccc2)cc1Br	u	2%	50µM*	u	0.79µM*	7.9µM*
CCCN(CCC)C(=O)c1ccc2c(c1)S(=O)(=O)c1ccccc1C2=O	4%	x	-33%	15%	u	79µM*
Cc1ccc(S(=O)(=O)N(C)C)cc1NC(=O)[C@H](Cc1ccccc1)N1C(=O)c2ccccc2C1=O	2%	-1%	-6%	-3%	-16%	19%
S=C(NCCc1ccccc1)Nc1ccc(Br)cn1	11%	-4%[11.4 µM]	u	-2%	-5%	7.1µM*
S=c1[nH]nc(-c2ccc(Cl)cc2Cl)n1-c1ccccc1	28%	-2%	-28%	19%	-13%	6.3µM*
Cc1ccc(CNC(=O)/C=C/c2ccc(Br)o2)cc1	16%	0%	u	28µM*	-2%	1.4µM*
COc1ccc(CCNCc2c(C(=O)O)c(C)n(Cc3cccc(Cl)c3)c2C)c(OC)c1OC	26%	x	-13%	x	-14%	-1%[59 µM]
CN(C)c1ccc(N=Nc2ccccc2C(=O)OCC(=O)N2CCCC2)cc1	u	-17%	40µM*	-8%	56µM*	25µM*
CC(NC(=O)COc1ccc(Br)cc1)C(=O)O (stereo not given)	27%	x	2%	6%	-10%	u
SMILES	HP1b chromo inh	L3MBTL1 block	BAZ2B block	Sfp inh	JMJD2A Tudor	G9a block
COc1ccccc1CNCc1ccc(OC)c2ccccc12	-16%	x	x	x	18µM*	x
COCCNC(=O)c1ccc(Cn2c(=S)[nH]c3cc4c(cc3c2=O)OCO4)cc1	38%	-3%	-29%	3%	28µM*	u
COc1ccccc1OCCn1c(NC(=O)c2ccccc2Cl)nc2ccccc21	36%	x	-26%	x	-17%	17%[59 µM]
CC(C)(C)c1ccc(-c2nc3cc(NC(=O)c4cccc(Br)c4)ccc3o2)cc1	34%	x	3%	x	-17%	-1%[59 µM]
CCN(CC(=O)Nc1ccc(NC(C)=O)cc1)C(=O)Cc1coc2cc(C)c(C)cc12	21%	6%	6%	x	-15%	50µM*
Cc1c(CCO)c(=O)n2c([nH]c3ccccc32)c1C#N	38%	x	-11%	13%	-4%	-8%
COc1ccc(-n2c(Cn3nnc4ccccc43)nnc2SCC(=O)O)cc1	29%	1%	x	21%	-6%	-7%[59 µM]
Cc1cccc(NC(=O)Cn2nc(-c3ccccc3)c3cnc4ccccc4c32)c1	30%	x	-8%	x	-14%	17%[59 µM]
O=C1c2ccccc2C(Nc2cccnc2)N1Cc1ccccc1 (stereo not given)	17%	x	u	10%	-14%	25µM*
Cc1ccc(N2CCN(C(=O)c3cnn(-c4ccc(C)c(C)c4)c3C3CCNCC3)CC2)c(C)c1	-17%	x	u	x	u	-48%[59 µM]
COc1ccc(C)cc1NC(=O)CSCc1cc(=O)n2c(C)csc2n1	45%	-4%	79µM*	x	0%	-3%
O=[N+]([O-])c1cc(/C=N\Nc2nc(-c3ccccc3)cs2)ccc1O	u	x	13µM*	50µM*	u	11µM*
CC(C)C[C@H](NC(=O)[C@H](CC(C)C)NC(=O)[C@@H](Cc1c[nH]c2ccccc12)NC(=O)[C@H](Cc1ccccc1)NC(=O)[C@@H](Cc1c[nH]c2ccccc12)NC(=O)[C@H](CCC(N)=O)NC(=O)[C@H](CCC(N)=O)NC(=O)[C@@H]1CCCN1C(=O)[C@H](CCCCN)NC(=O)[C@@H]1CCCN1C(=O)[C@H](N)CCCN=C(N)N)C(N)=O	x	x	x	-5%	x	x
CC(C)(C)C1CCC(=NNC(=O)CN(c2ccccc2)S(C)(=O)=O)CC1 (stereo not given)	-5%	7%	-6%	-1%	-6%	u
